Tau FP inhib: qHTS for Inhibitors of Tau Fibril Formation, Fluorescence Polarization | K18 P301L tau heparin fibrillization, Alexa594 FP, 6 h | Potency, µM (highest dose often 57.7 µM), inactives show at the highest dose activity, negative = inhibition, usual class: inhibitors | actives 0.39% (n = 280,000) | AID 1468, 2008; also: nearly all actives have a fitted effect of over 55% in size
Target sequence (P10636 561-689 P618L limits assumed): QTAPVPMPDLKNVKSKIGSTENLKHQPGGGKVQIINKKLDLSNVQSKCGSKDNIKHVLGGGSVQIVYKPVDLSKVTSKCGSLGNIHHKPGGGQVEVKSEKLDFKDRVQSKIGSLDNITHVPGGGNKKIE
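Human K18 P301L fragment (15 uM unlabeled plus 0.24 uM Alexa 594-labeled) in 100 mM sodium acetate pH 7 with compound, aggregation induced by 20 uM heparin for 6 hr at 37 C. ThT (30 uM) added for 1 hr, then Alexa 594 FP read.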
TRb SRC2 PPI: qHTS for Inhibitors of the Interaction of Thyroid Hormone Receptor and Steroid Receptor Coregulator 2; Thyroid hormone receptor beta (Homo sapiens), P10828; TRbeta-SRC2 peptide binding, fluorescence polarization; receptor liganded with 1 µM T3; Potency, µM (series often up to 106 µM), inactives show at the top dose activity change, negative = inhibition, hits mostly inhibitors; actives 0.065% (n = 280,000); AID 1469, 2008;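 also: plate controls were bound peptide for no effect and peptide without receptor for full effect; nearly all actives have a fitted effect of over 50% in size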
Target sequence (P10828 whole entry, looked up): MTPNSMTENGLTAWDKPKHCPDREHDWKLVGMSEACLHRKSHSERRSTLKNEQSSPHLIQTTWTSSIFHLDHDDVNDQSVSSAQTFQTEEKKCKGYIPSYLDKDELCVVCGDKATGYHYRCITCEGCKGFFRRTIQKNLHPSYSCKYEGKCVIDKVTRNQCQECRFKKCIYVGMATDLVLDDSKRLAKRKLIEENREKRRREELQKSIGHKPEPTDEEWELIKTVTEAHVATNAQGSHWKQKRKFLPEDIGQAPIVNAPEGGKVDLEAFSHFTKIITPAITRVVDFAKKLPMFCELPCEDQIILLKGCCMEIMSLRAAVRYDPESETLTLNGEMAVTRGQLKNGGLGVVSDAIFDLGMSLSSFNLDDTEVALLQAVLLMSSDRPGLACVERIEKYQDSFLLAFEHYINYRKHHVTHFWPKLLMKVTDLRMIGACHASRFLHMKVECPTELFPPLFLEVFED
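Each compound concentration gave % activity, normalized to unbound and bound Texas Red SRC2 controls, from polarization read after 5 hr ambient incubation with T3-loaded human TRb LBD.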
TexasRed fluor: Total Fluorescence Counterscreen for Inhibitors of the Interaction of Thyroid Hormone Receptor and Steroid Receptor Coregulator 2. TRb/SRC2 Texas Red total fluorescence interference. Potency, µM (top dose mostly 106 µM), without a hit: top-dose fluorescence change, negative = quenching. actives 0.29% (n = 280,000). AID 1479, 2009; active = well fitted curve in either direction with a large enough effect; inconclusive = small, poorly fitted or top-dose-only effect
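Flags fluorescent or light-absorbing compounds by total fluorescence, S + 2P, at 555 nm excitation and 632 nm emission. Mixture: 20 nM Texas Red SRC2 peptide, 0.6 uM human TRb LBD, 1 uM T3, 5% DMSO; compound exposure 5 h at ambient temperature.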
Tau fluor counter: Counterscreen qHTS for Inhibitors of Tau Fibril Formation, Fluorescence Polarization. tau K18 P301L Alexa594 fluorescence, heparin fibrillization. Potency, µM (doses to about 57.7 µM), for the others: at the top dose activity change, negative = decrease. actives 0.93% (n = 280,000); also: nearly all actives have a fitted effect of over 55% in size
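Human tau K18 P301L (15 uM unlabeled, 0.24 uM Alexa 594-labeled) in 100 mM sodium acetate pH 7 with 20 uM heparin, 6 hr at 37 C. ThT 30 uM added, 1 hr ambient; Alexa 594 FP and total fluorescence read at 555/632 nm.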
Tau ThT inhib: qHTS for Inhibitors of Tau Fibril Formation, Thioflavin T Binding; Microtubule-associated protein tau (Homo sapiens), P10636; Potency, µM (highest dose often 57.4 µM), for the others: top-dose activity, negative = inhibition, usual class: inhibitors; recombinant tau K18 P301L, heparin-induced fibrillization, ThT fluorescence; actives 2.1% (n = 270,000); also: nearly all actives have a fitted effect of over 55% in size
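Fibril formation assay: tau K18 P301L at 15 uM with trace Alexa 594 label, heparin inducer 20 uM, pH 7 sodium acetate buffer, 37 C for 6 hr; endpoint ThT signal.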
An asterisk follows results filed as active; ? = inconclusive; . = no result given; ! = a repeat was not active; [ ] = another dose, or the depositor's remark. This is a sample that favours compounds with a hit; in the whole collection about 3% have one here. Unless noted, calls follow the shape of the dose curve; as a rule, active = well fitted curve in the direction sought with a large enough effect; inconclusive = small, poorly fitted or top-dose-only effect, or another doubt; inactive = no such curve, though single readings can be large; an effect the other way counts as inactive or inconclusive. Unless noted, % is scaled to controls: 0 for no effect and ±100 for the full control effect; potency is read from the fitted curve at half-maximal effect.

SMILES | Tau FP inhib | TRb SRC2 PPI | TexasRed fluor | Tau fluor counter | Tau ThT inhib
CC(C)C[C@@H](CC(=O)N[C@H](CC(=O)N[C@@H]1CCCC[C@H]1C(=O)N[C@H](CC(=O)N[C@@H](CCC(=O)O)CC(=O)O)Cc1ccccc1)C(C)C)NC(=O)[C@@H]1CNCC[C@H]1N | -2% | 2% | 0% | -14% | -11%
COC(=O)[C@@]1(Cc2ccccc2)[C@H]2c3cc(C(=O)N4CCCC4)[nH]c3C[C@H]2CN1C(=O)c1ccccc1 | 4% | 6% | 3% | 1% | -10%
O=P(O)(O)OC1[C@H](O)[C@H](OP(=O)(O)O)C(OP(=O)(O)O)[C@H](OP(=O)(O)O)[C@H]1O (stereo partly specified) | 6%[2.34 µM] | -3%[2.82 µM] | -5%[2.82 µM] | 3%[2.34 µM] | -5%[2.31 µM]
COc1ccc(NC2=C(NCCO)C(=O)c3ccccc3C2=O)cc1 | ? | ? | -4% | ? | 13µM*
Clc1ccc(-c2cnn3c(-c4ccncc4)ccnc23)cc1 | 2% | 5% | -1% | 1% | 2.5µM*
O=C1Nc2ccccc2/C1=N\N=C\c1ccc(O)c(O)c1 | -3% | 3% | -9% | ? | 4.5µM*
Cn1c(C(C#N)C2=C(Cl)C(=O)N(c3ccccc3)C2=O)nc2ccccc21 (stereo unspecified) | ? | 45µM* | ? | 16µM*[quencher] | 13µM*
COc1ccc(C(=O)CSc2nnc(-c3ccco3)c(-c3ccco3)n2)cc1 | ? | 1% | -25% | ? | 14µM*
Cc1cc(C)cc(NC(=O)C(=O)NCCc2c[nH]c3ccccc23)c1 | -4% | 2% | -2% | 16µM*[quencher] | ?
CCCCCCCCCCCC[N+](C)(C)Cc1ccccc1 | . | 4%[201 µM] | 0%[201 µM] | . | .
COc1ccc(OC)c(-c2csc(NC(=O)CSc3ccc([N+](=O)[O-])cc3)n2)c1 | -4% | -2% | -4% | 11µM*[quencher] | ?
COc1cc(NC(=O)c2cc(S(=O)(=O)N3CCC(C)CC3)cn2C)cc(OC)c1OC | -7% | -2% | 1% | 5% | 10%
CCOc1cc(/C=C2\C(=O)N(c3nc(-c4ccc(Br)cc4)cs3)N=C2c2ccccc2)ccc1O | ? | 20% | 28µM*[quencher] | ? | 11µM*
C/C(=N\Nc1ccc([N+](=O)[O-])cc1)c1cc2ccccc2o1 | -11% | 2% | -3% | 8.9µM*[quencher] | 2.8µM*
CN1c2ccccc2C(C)(C)[C@]12C=Cc1cc(O)ccc1O2 | -1% | 5% | 13% | ? | 22µM*
O=C(N/N=C/c1cn(-c2ccccc2)nc1-c1cc2ccccc2o1)c1c[nH]c2ccccc12 | 14µM* | 13% | -1% | ? | 3%
N#C/C(=C\c1coc2ccc(O)cc2c1=O)C(=O)Nc1nc2ccccc2s1 | ? | ? | ? | 28µM*[quencher] | 18µM*
CCN(c1ccccc1)S(=O)(=O)c1ccc(Cl)c(NC(=O)COC(=O)c2cc(O)c3ccccc3c2O)c1 | ? | -2% | -3% | 8.9µM*[quencher] | 11µM*
C=C1C(=O)O[C@@H]2C[C@@H](C)[C@@H]3C=CC(=O)[C@@]3(C)[C@@H](OC(C)=O)[C@H]12 | ? | -5% | -3% | -20% | 4µM*
CCCCOCC(C)O (stereo unspecified) | . | 4%[201 µM] | -1%[201 µM] | . | .
CN(C)c1ccc(NC(=O)C(=O)C2C(=O)Nc3ccccc32)cc1 (stereo unspecified) | 6% | -4% | -2% | -21% | 14µM*
CCC(C)(C)C(=O)Nc1cc([N+](=O)[O-])ccc1Cl | 1% | -4% | -2% | -2% | 0%
C=C(C)COc1ccc(-c2[nH]ncc2Oc2ccccc2OC)c(O)c1 | ? | -11% | 1% | 14µM*[quencher] | ?
CCOc1ccc(/C=N/NC(=O)Cc2csc(Nc3cccc(C(F)(F)F)c3)n2)cc1 | 0% | -20% | -1% | 10µM*[quencher] | ?
O=c1c(N2CCN(c3ccccc3)CC2)csc2ccc(Cl)cc12 | -13% | 22% | -12% | ? | 13µM*
SMILES | Tau FP inhib | TRb SRC2 PPI | TexasRed fluor | Tau fluor counter | Tau ThT inhib
Fc1c(F)c(F)c(N/N=C/c2c[nH]c3ccccc23)c(F)c1F | ? | -2% | -2% | 7.1µM*[quencher] | 13µM*
N#C/C(=C/c1ccc(Br)o1)C(N)=O | 10% | -13% | -5% | 3% | 1%
O=C(Nc1nc(-c2ccccn2)cs1)c1ccc([N+](=O)[O-])o1 | ? | 7% | -11% | ? | 13µM*
CC(=O)c1ccc(NC(=O)C2CC(=O)N(Cc3ccccc3)C2)cc1 (stereo unspecified) | -1% | -7% | 0% | -17% | 8.9µM*
Cc1cccc(C(=O)Nc2cccc(C(=O)OCc3cc(=O)n4ccsc4n3)c2)c1 | -10% | -6% | -1% | -1% | -8%
CC(=O)Nc1sc(N/N=C\c2ccco2)nc1-c1cccs1 | ? | 14% | -9% | ? | 16µM*
Cc1cccc(C2=NN(c3ccccc3)[C@H](CO)[C@H]2c2ccccc2)c1 | ? | 0% | -8% | 18µM*[quencher] | ?
COc1cccc([C@@H]2Oc3ccc(Br)cc3C(=O)[C@H]2OC(=O)NCc2ccco2)c1 | 2% | 0% | -2% | -12% | ?
Cc1cccc(NC(=O)c2c(NC(=O)C(F)(F)F)sc3c2CCCCC3)c1 | 11% | -4% | -14% | ? | 16µM*
CCN(CC)C(=O)Oc1ccc(Cl)c2cccnc12 | 2% | -1% | -1% | -2% | -4%
COc1cc(-c2noc(-c3cccc(Cl)c3)n2)cc(OC)c1OC | 3% | -2% | 0% | 8% | 5%
O=C(CCCn1c(=O)c2cccn2c2cccnc21)Nc1ccccc1Br | -11% | 3% | -2% | -15% | -8%
Cc1cc(C)cc(NC(=O)Nc2cc(S(=O)(=O)N(C)C)ccc2C)c1 | ? | 1% | -3% | 16µM*[quencher] | -13%
CCOC(=O)c1sc(NC(=O)C(C)Oc2ccc(OC)cc2)c(C(=O)OCC)c1C (stereo unspecified) | -12% | -3% | 1% | -20% | -10%
CC(=O)N1CC[n+]2c(-c3ccc(Cl)cc3)csc21 | ? | -3% | -2% | -25% | 28µM*
CN1/C(=C/C2CC(=O)NC2=O)C(C)(C)c2ccccc21 (stereo unspecified) | ? | 7% | -3% | -19% | 28µM*
COc1ccc(-c2cc(-c3ccccc3)c(C#N)c(SCC(=O)Nc3ncc(C)s3)n2)cc1 | 28µM* | 0% | -2% | -28% | -9%
O=C(NCc1ccc(F)cc1)C1CCN(c2ncnc3c2nc2n3CCCCC2)CC1 | -2% | -3% | 2% | 4% | 8%
COCCn1nnnc1C(c1ccc(OC)cc1OC)N1CCN(c2ccccc2F)CC1 (stereo unspecified) | 2% | -6% | -2% | 2% | -5%
O=C(OC1Cc2c(O)cc(O)cc2OC1c1cc(O)c(O)c(O)c1-c1c(C2Oc3cc(O)cc(O)c3CC2O)cc(O)c(O)c1O)c1cc(O)c(O)c(O)c1 (stereo unspecified) | ? | -1% | -24% | 13µM*[quencher] | 18µM*
O=S(=O)(Nc1cccc2cccnc12)c1ccc(Br)cc1 | . | -3% | -1% | . | .
Cc1c(Cl)cccc1NC(=O)CCS(=O)(=O)c1ccc2c(c1)CC(=O)N2C | 2% | -5% | 0% | -13% | -9%
